From PubChem BioAssay (Tox21) come the findings set out here.

The nature of test [1]: Nuclear factor erythroid 2-related factor 2/antioxidant responsive element (Nrf2/ARE) small molecule agonists: qHTS cell viability counter screen in human keratinocytes (AID 1919968; active = well fitted curve in the direction sought with a large enough effect in the repeat runs; an effect the other way counts as inactive or inconclusive; also: nearly all actives have a fitted effect of over 55% in size). A digest of the protocol: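 Measured as CellTiter-Fluor fluorescence, this readout tracks cytotoxicity in the same wells as the ARE-luciferase screen. HaCaT reporter cells (1,500/well) received compounds after a 5 h pre-incubation and were exposed for 23 h.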
A general note: qHTS replaces the single test concentration by a dilution series.

Test [2] can be described thus: Nuclear factor erythroid 2-related factor 2/antioxidant responsive element (Nrf2/ARE) small molecule agonists: luciferase reporter gene qHTS assay in human keratinocytes (AID 1919969). Also: nearly all actives have a fitted effect of over 35% in size. Also: potency is read from the fitted curve at half-maximal effect. Background: A reporter such as luciferase makes a cellular process visible.
In test [3] the target is Gonadotropin-releasing hormone receptor (Homo sapiens) (UniProt P30968). The test is described as follows: Human gonadotropin-releasing hormone receptor (GnRHR) small molecule agonists, calcium flux assay in GnRHR-HEK293 cells (AID 1920063). Also: nearly all actives have a fitted effect of over 35% in size. The method in brief: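 Fluorescence kinetics (480 nm excitation, 540 nm emission; 3 min, 1 s steps) report calcium mobilisation in human GnRHR-HEK293 cells in agonist mode. Dye incubation: 1 h, 37 C.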
(In general: Calcium flux is commonly read through the fluorescence of an indicator in the cells.)

Test [4] deals with KiSS-1 receptor (Homo sapiens) (UniProt Q969F8). In words: Human kisspeptin (KISS1R) small molecule agonists, calcium flux assay in KISS1R-HEK293 cells (AID 1920064; active = well fitted curve in the direction sought with a large enough effect in the repeat runs; an effect the other way counts as inactive or inconclusive). A digest of the protocol:
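Measures KISS1R agonism through calcium-sensitive dye fluorescence in stably transfected HEK293 cells, read for 3 min after pin-tool compound delivery; 15-point titrations in triplicate.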

Test [5] is described as follows: G protein-coupled receptor (GPCR) small molecule agonists, calcium flux assay: HEK293 wild type cell line counter screen (AID 1920065). The method in brief: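 Readout: fluorescence at 480 nm excitation/540 nm emission, sampled at 1 s intervals for 3 min. Cells had been cultured 18 h, then dye-loaded 1 h at 37 C before compound or ATP addition.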
Test [6] can be described thus: p53 small molecule agonists, cell-based qHTS assay with human liver microsomes (AID 1963577).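 Also: p53 response element beta-lactamase reporter cells with liver microsomes plus NADPH.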 The method in brief: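 Metabolically competent format: test substances, human liver microsomes and NADPH (both 0.5 mg/mL final) incubated with p53RE-bla cells 16 h at 37 C. Beta-lactamase reporter signal then quantified by fluorescence.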
Test [7] is described as follows: p53 small molecule agonists, cell-based qHTS assay with rat liver microsomes (AID 1963578). The method in brief: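 Each plate received p53RE-bla cells, then compound, then rat liver microsomes and NADPH (both 0.5 mg/mL final). Plates were held 16 h at 37 C, and beta-lactamase activity was detected with LiveBLAzer over 2 h.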
Test [8] can be described thus: p53 small molecule agonists, cell-based qHTS assay with human liver microsomes: qHTS cell viability counter screen (AID 1963579). Also: nearly all actives have a fitted effect of over 45% in size. The method in brief:
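Tox21 library compounds, delivered from DMSO stocks, were tested on p53RE-bla cells together with 0.5 mg/mL human liver microsomes and 0.5 mg/mL NADPH (final) over 16 h at 37 C; CellTiter-Glo luminescence served as the cytotoxicity measure.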

Test [9] is described as follows: p53 small molecule agonists, cell-based qHTS assay with rat liver microsomes: qHTS cell viability counter screen (AID 1963580). Also: nearly all actives have a fitted effect of over 45% in size. A digest of the protocol: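 p53RE-bla HCT-116 cells (4,000/well) rested 5 h at 37 C, then given Tox21 compounds in DMSO with rat liver microsomes (0.5 mg/mL final) plus NADPH (0.5 mg/mL final) for 16 h at 37 C. Viability read by CellTiter-Glo luminescence after 30 min at room temperature.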

The nature of test [10]: p53 small molecule agonists, cell-based qHTS assay: qHTS cell viability counter screen (AID 1963581). Also: nearly all actives have a fitted effect of over 45% in size. The method in brief:
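In the same plates used for the p53 bla reporter, HCT-116 cells given compounds for 16 h at 37 C received CellTiter-Glo; luminescence was recorded 30 min later at room temperature.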

Test [11] deals with 5-hydroxytryptamine receptor 2A (Homo sapiens) (UniProt P28223). The test is described as follows: 5-hydroxytryptamine receptor 2A (HTR2A) small molecule agonists, cell-based qHTS assay (AID 1963587). Also: nearly all actives have a fitted effect of over 30% in size. A digest of the protocol:
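HTR2A-CHO cells, plated 18 h at 37 C/5% CO2, dye-loaded 1 h at 37 C; compounds in DMSO added by pin tool (agonist mode). Intracellular calcium flux read as kinetic fluorescence on FDSS over 2 min at 1 s intervals.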

Test [12] concerns the target Muscarinic acetylcholine receptor M1 (Homo sapiens) (UniProt P11229). In words: Cholinergic receptor muscarinic 1 (CHRM1) small molecule antagonists, cell-based qHTS assay (AID 1963588). Also: nearly all actives have a fitted effect of over 40% in size. The method in brief:
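CHRM1-CHO calcium-flux assay, antagonist mode. Cells were seeded 18 h, dye-loaded 1 h at 37 C and given compound for 5 min at RT, then acetylcholine was added at 50nM. FDSS fluorescence was read 3 min; 15 concentrations, three runs.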

Test [13] shares this target. The test is described as follows: Cholinergic receptor muscarinic 1 (CHRM1) small molecule agonists, cell-based qHTS assay (AID 1963589). Also: nearly all actives have a fitted effect of over 35% in size. A digest of the protocol: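 Each compound was tested at 15 concentrations across three independent runs on dye-loaded CHO cells stably expressing human CHRM1, reading intracellular calcium fluorescence kinetically at 1 sec intervals.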

A short description of test [14]: cAMP Responsive Elements (CRE) small molecule agonists, cell-based qHTS assay (AID 1963590). A digest of the protocol: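 Cell line: CRE-bla HEK 293T; medium DMEM/10% dialyzed FBS/0.1 mM NEAA/1 mM pyruvate/25 mM HEPES; 3 h compound exposure; beta-lactamase FRET readout after 2 h substrate loading at RT.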
The nature of test [15]: cAMP Responsive Elements (CRE) small molecule antagonists, cell-based qHTS assay (AID 1963591; active = well fitted inhibition curve with a large enough effect in the signal ratio in the repeat runs, not every such curve was filed as active; the % refers to the signal ratio). A digest of the protocol:
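Inhibition of NKH477-driven (0.25 uM final) CRE-beta-lactamase signal in HEK293T cells, 3 h compound exposure at 37 °C, detected by FRET substrate fluorescence.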

Test [16] deals with Beta-2 adrenergic receptor (Homo sapiens) (UniProt P07550). In words: Adrenergic beta2 receptor (ADRB2) small molecule antagonists, cell-based qHTS assay (AID 1963592). Also: series mostly up to about 92 µM; nearly all actives have a fitted effect of over 50% in size. A digest of the protocol:
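Cells (CHO, stable ADRB2 overexpression) incubated 18-20hr at 37C; compounds added from DMSO; agonist mix (1nM isoproterenol, 100uM IBMX, 25uM Ro-20-1724) added; 0.5hr RT; d2-cAMP and anti-cAMP-cryptate added; 1hr RT; 665/615 nm read.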

Test [17] has the same target. In words: Adrenergic beta2 receptor (ADRB2) small molecule agonists, cell-based qHTS assay (AID 1963593).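 Also: CHO cells stably overexpressing human ADRB2.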 A digest of the protocol: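 CHO cells stably over-expressing ADRB2 were plated overnight at 37C, then dosed with compounds plus a stimulation mix containing 100uM IBMX and 25uM Ro-20-1724 for 0.5hr at room temperature. cAMP was measured by HTRF competition, 1hr.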

Test [18] deals with D(2) dopamine receptor (Homo sapiens) (UniProt P14416). The test is described as follows: Dopamine D2 receptor (DRD2) small molecule agonists, cell-based qHTS assay (AID 1963594). Also: nearly all actives have a fitted effect of over 35% in size. A digest of the protocol:
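HEK293 cells stably expressing DRD2 were cultured 24 h at 37 C, then given Ro20-1724 (0.1 mM final) and compounds for 10 min at room temperature. NKH477 (200nM) was then added for 30 min. cAMP was read by HTRF.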

Test [19] has the same target. In words: Dopamine D2 receptor (DRD2) small molecule antagonists, cell-based qHTS assay (AID 1963595; active = well fitted inhibition curve with a large enough effect in the signal ratio in the repeat runs, with a control signal flat; the % refers to the signal ratio). A digest of the protocol:
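HTRF cAMP read-out at 665 and 620 nm emission (340 nm excitation). Antagonist mode: compounds were tested against 12 nM quinpirole in DRD2-HEK293 cells, with 200 nM NKH477 raising cAMP and 0.1 mM Ro20-1724 blocking its breakdown.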

The target in test [20] is 5-hydroxytryptamine receptor 2A (Homo sapiens) (UniProt P28223). The test is described as follows: 5-hydroxytryptamine receptor 2A (HTR2A) small molecule antagonists, cell-based qHTS assay (AID 1963586). Also: nearly all actives have a fitted effect of over 45% in size. A digest of the protocol: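 Antagonist-mode intracellular calcium assay: DOI (4 nM) added after 5 min compound pre-incubation at room temperature to dye-loaded HTR2A-CHO cells. Fluorescence followed for 3 min, sampled every second.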

Values without a mark were called inactive. Inconclusive results are not listed. Active and inactive are the calls of the source. Unless noted, calls follow the shape of the full dose curve.

Sequence of Beta-2 adrenergic receptor (Homo sapiens) (P07550 whole entry, looked up): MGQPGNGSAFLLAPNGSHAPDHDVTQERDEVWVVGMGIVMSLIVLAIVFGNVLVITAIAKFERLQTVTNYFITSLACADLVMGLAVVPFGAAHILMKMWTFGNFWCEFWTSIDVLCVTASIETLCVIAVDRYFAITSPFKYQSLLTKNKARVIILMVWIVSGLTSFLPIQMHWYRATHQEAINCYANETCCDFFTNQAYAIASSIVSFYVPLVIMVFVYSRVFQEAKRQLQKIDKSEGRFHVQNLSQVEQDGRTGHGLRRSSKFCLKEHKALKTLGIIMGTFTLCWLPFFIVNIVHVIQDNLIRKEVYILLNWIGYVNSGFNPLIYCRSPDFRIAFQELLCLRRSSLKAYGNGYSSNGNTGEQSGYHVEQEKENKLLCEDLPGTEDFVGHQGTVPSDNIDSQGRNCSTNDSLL
Sequence of Gonadotropin-releasing hormone receptor (Homo sapiens) (P30968 whole entry, looked up): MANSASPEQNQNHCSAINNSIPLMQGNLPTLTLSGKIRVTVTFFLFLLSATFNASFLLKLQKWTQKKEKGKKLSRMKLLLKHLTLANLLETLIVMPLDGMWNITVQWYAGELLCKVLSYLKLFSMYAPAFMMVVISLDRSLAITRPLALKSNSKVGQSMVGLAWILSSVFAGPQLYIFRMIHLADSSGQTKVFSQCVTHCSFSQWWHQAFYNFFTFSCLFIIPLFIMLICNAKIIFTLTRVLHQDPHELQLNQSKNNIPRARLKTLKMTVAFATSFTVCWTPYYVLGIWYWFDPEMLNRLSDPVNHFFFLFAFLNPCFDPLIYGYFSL
Sequence of Muscarinic acetylcholine receptor M1 (Homo sapiens) (P11229 whole entry, looked up): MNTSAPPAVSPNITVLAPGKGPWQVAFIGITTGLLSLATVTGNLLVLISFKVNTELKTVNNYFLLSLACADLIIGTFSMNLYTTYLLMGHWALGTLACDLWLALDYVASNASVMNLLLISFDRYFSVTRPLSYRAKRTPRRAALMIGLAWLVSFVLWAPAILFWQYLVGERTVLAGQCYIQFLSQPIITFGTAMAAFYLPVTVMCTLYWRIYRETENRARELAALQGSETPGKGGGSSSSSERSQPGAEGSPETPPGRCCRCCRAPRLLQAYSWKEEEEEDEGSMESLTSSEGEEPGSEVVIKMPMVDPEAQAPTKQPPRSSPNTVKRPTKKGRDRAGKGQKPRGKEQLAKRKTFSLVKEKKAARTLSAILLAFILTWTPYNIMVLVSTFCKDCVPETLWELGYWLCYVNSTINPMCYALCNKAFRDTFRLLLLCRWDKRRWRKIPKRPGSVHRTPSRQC
Sequence of 5-hydroxytryptamine receptor 2A (Homo sapiens) (P28223 whole entry, looked up): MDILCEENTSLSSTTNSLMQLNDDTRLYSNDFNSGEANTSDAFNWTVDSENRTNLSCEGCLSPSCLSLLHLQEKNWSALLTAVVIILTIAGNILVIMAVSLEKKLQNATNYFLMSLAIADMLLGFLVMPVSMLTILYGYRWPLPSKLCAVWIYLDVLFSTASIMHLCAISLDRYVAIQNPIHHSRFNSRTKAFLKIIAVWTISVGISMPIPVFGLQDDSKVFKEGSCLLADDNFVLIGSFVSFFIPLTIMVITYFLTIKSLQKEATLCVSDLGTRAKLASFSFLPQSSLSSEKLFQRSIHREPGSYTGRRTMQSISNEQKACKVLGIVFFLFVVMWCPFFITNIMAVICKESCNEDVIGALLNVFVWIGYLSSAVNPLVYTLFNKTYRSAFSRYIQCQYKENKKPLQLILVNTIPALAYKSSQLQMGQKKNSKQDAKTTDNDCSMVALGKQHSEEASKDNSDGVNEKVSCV
Sequence of D(2) dopamine receptor (Homo sapiens) (P14416 whole entry, looked up): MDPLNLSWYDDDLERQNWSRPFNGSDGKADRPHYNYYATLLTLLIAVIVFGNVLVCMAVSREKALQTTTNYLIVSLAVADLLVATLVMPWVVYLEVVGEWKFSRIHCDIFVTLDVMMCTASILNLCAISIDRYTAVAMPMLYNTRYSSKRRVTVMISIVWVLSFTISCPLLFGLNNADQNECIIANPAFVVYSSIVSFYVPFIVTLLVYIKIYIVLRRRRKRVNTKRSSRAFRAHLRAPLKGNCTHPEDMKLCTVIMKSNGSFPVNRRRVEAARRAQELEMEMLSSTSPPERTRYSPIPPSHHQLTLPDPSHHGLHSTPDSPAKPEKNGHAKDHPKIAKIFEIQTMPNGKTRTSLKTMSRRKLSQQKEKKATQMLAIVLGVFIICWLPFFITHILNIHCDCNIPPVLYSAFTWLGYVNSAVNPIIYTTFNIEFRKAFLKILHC
Sequence of KiSS-1 receptor (Homo sapiens) (Q969F8 whole entry, looked up): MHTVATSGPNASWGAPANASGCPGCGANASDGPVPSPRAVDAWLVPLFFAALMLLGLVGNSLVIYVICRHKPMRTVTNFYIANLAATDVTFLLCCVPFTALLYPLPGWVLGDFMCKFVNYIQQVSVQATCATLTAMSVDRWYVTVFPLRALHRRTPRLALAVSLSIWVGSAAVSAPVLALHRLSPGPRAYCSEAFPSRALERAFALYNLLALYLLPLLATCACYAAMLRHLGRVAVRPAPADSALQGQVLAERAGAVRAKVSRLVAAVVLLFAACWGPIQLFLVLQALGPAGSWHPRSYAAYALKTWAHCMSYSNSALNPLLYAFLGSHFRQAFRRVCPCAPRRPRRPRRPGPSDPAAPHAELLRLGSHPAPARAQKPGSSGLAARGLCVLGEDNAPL

For `CCCCCCCCCCCCCCC1CO1` (stereo not given), the Potency result in test [1], in [2], in test [3], in [6], in [7] and in test [8] was “inactive” each time. The Potency result in [9], in [10], in test [11], in test [12], in [13] and in [14] was “inactive” each time. Moreover, the Potency result in test [15], in test [16], in [17], in test [18] and in test [19] was “inactive” throughout. Further, the outcome in [4] and in test [5] was inactive.
Regarding `COc1ccc(OC)c(OC)c1`, the Potency entry in test [1], in [2], in test [3], in test [6], in test [7] and in test [8] was “inactive” throughout. In addition, the Potency entry in [9], in test [10], in test [11], in [12], in test [14] and in [15] was “inactive” each time. In addition, the Potency result in [16] and in test [19] was “inactive” in each case. In addition, the result in test [4] and in test [5] was inactive.
Take `CCC(C)N(C)C(=O)c1cc2ccccc2c(-c2ccccc2Cl)n1` (stereo not given): the Potency result in test [1], in test [2], in [3], in test [6], in test [7] and in [8] was “inactive” each time. Further, the Potency result in test [9], in test [10], in test [20], in [13], in test [14] and in [16] was “inactive” each time. The Potency result in test [18] and in [19] was “inactive” in each case. Besides, the result in test [4] and in test [5] was inactive.
`COc1ccc(C(=O)N2CCN(CC(=O)N3CCOCC3)CC2)cc1`: the Potency entry in [1], in test [2], in test [3], in [6], in test [7] and in test [8] was “inactive” throughout. Besides, the Potency result in [9], in test [10], in test [12], in test [13], in test [14] and in test [15] was “inactive” in each case. In addition, the Potency entry in [16], in [17], in test [18] and in test [19] was “inactive” throughout. Further, the result in [4] and in [5] was inactive.
As for `O=c1[nH]ncc2ccccc12`, the Potency result in [1], in [2], in [3], in [6], in test [7] and in [8] was “inactive” in each case. The Potency result in test [9], in test [10], in test [20], in test [12], in [13] and in test [14] was “inactive” each time. The Potency entry in test [15], in test [16], in test [18] and in test [19] was “inactive” each time. Moreover, the result in test [4] and in test [5] was inactive.
For `Nc1ccc(Oc2cccc(Oc3ccc(N)cc3)c2)cc1`, the Potency result in [1], in test [2], in test [3], in test [6], in test [7] and in [8] was “inactive” throughout. In addition, the Potency entry in test [9], in test [10], in test [12], in test [13], in [14] and in test [15] was “inactive” throughout. Moreover, the Potency entry in test [16], in [18] and in test [19] was “inactive” throughout. The result in [4] and in test [5] was inactive.
For the molecule `CCCCCCc1ccc(N)cc1`, the Potency entry in test [1], in test [3], in [6], in test [7], in test [8] and in test [9] was “inactive” each time. Besides, the Potency result in test [10], in [11], in test [12], in test [16], in test [17] and in test [18] was “inactive” each time. Also, the Potency result in [19] was “inactive”. The Potency in test [2] was 27.3 µM (active). Further, the result in [4] and in test [5] was inactive.
